Source: PubChem
Tau FP inhib: inhibitors of human tau fibril formation; P10636; K18 P301L tau heparin fibrillization, Alexa594 FP, 6 h; Potency, µM (titrated, usually from 57.7 µM), without a hit: at the top dose activity, negative = inhibition, hits mostly inhibitors; actives 0.39% (n = 280,000); AID 1468; note: potency is the fitted concentration of half-maximal effect; nearly all actives have a fitted effect of over 55% in size
Target sequence (P10636 561-689 P618L limits assumed): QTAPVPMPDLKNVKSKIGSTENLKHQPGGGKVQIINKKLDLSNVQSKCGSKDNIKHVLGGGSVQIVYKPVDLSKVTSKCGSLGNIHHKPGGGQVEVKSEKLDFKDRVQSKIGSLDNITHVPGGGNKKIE
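Compound effects on tau fibrillization are measured by Alexa 594 fluorescence polarization (ex 555, em 632 nm). K18 P301L tau is used at 15 uM with 0.24 uM labeled tracer, and 20 uM heparin induces aggregation over 6 hr at 37 C.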
Tau fluor counter: counter-screen for tau fibril formation inhibitors. Potency, µM (doses to about 57.7 µM), without a hit: top-dose activity change, negative = decrease. actives 0.93% (n = 280,000). AID 1463. tau K18 P301L Alexa594 fluorescence, heparin fibrillization; note: potency is the fitted concentration of half-maximal effect; nearly all actives have a fitted effect of over 55% in size
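Human K18 P301L tau (15 uM unlabeled plus 0.24 uM Alexa 594-labeled, final) in 100 mM sodium acetate pH 7 was mixed with compound and 20 uM heparin and incubated 6 hr at 37 C.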
Coupling enz: coupling enzyme interference in Giardia aldolase counter-screen; actives 0.67% (n = 290,000); activity change, negative = inhibition, % at 58.2 µM, hits read low; AID 2472; coupling enzyme system counterscreen, AmpLite Red fluorescence; in the data active = activity change below about -30%
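Compounds tested against the coupling enzymes alone at 57.5 uM final; readout was AmpLite Red fluorescence (525/598 nm) after 20 min at RT.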
Sfp PPTase inh: blocks B. subtilis Sfp PPTase activity; Q9F4F7; Biochemical Sfp PPTase activity, qHTS; Potency, µM, for the others: largest response in the series, negative = inhibition, actives largely listed as inhibitors; actives 3.5% (n = 310,000);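 note: the enzyme is Sfp with the accession as filed and its product quenches rhodamine fluorescence; potency is the fitted concentration of half-maximal effect; 0% = enzyme reaction without inhibitor and -100% = no enzyme wells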
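After 15 min at room temperature with compound, 15 nM Sfp received 5 uM rhodamine-CoA plus 12.5 uM BHQ-2-ybbR (50 mM Hepes pH 7.6, 10 mM MgCl2). Rate came from the fluorescence difference over 30 min, ex 525/em 598 nm.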
Tau ThT inhib: tau fibrillization inhibition (ThT binding); actives 2.1% (n = 270,000); recombinant tau K18 P301L (four-repeat tau fragment), heparin-induced fibrillization, ThT fluorescence; Potency, µM (series often up to 57.4 µM), for the others: at the highest dose activity, negative = inhibition, most hits filed as inhibitors; note: potency is the fitted concentration of half-maximal effect; nearly all actives have a fitted effect of over 55% in size
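Tau K18 P301L fragment (15 uM unlabeled plus 0.24 uM Alexa 594-labeled) in 100 mM sodium acetate pH 7 with compound, fibrillization induced by 20 uM heparin for 6 hr at 37 C. Thioflavin T (30 uM) added, fluorescence read after 1 hr (ex 450, em 510 nm).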
The depositor's hits bear a star; ? = inconclusive; . = no result shown; [ ] = remark or other dose. Hits are enriched below; roughly 5.2% of the tested compounds scored in any of these assays. Unless noted, calls come from the whole dose curve; as a rule, active = well fitted curve in the direction sought with a large enough effect; inconclusive = small, poorly fitted or top-dose-only effect, or another doubt; inactive = no such curve, though single readings can be large; an effect the other way counts as inactive or inconclusive. Unless noted, % is set by controls: 0 for no effect and ±100 for the full control effect.

SMILES	Tau FP inhib	Tau fluor counter	Coupling enz	Sfp PPTase inh	Tau ThT inhib
O=[N+]([O-])c1ccc(C2NS(=O)(=O)N=C3CCCCCN32)cc1 (stereo not drawn)	-7%	3%	1	50µM*	-17%
CSc1ncc(Cl)c(C(=O)N(Cc2ccc(C)cc2)C2CCS(=O)(=O)C2)n1 (stereo not drawn)	-1%	-7%	.	.	8%
COc1cc(-c2nc3nc[nH]n3c2Nc2ccc(C(C)C)cc2)ccc1O	?	?	.	.	25µM*
CC(C)(C)c1ccc(S(=O)(=O)/C=C\C#N)cc1	?	-16%	0	45µM*	?
CCCCC1C(=O)N(c2ccccc2)N(c2ccc(O)cc2)C1=O (stereo not drawn)	?	-25%	-3	-22%	16µM*
Nc1ncnc2c1ncn2C1CCCC1	-16%	-25%	.	.	-12%
O=C(Cn1cc(SCc2ccc(C(F)(F)F)cc2)c2ccccc21)N1CCCC1	3%	-28%	.	.	?
Cn1c(=O)n(-c2ccc(F)c(Cl)c2)c(=O)c2sc3ccccc3c21	-2%	6%	.	.	?
CCN1CC2=C(OC(N)=C(C#N)C2c2ccccc2)/C(=C\c2ccccc2)C1 (stereo not drawn)	-8%	-13%	-3	-14%	?
CC(C)(C)C(=O)Cn1c(=O)n(CCCCCC(=O)NCc2ccccc2Cl)c(=O)c2sccc21	1%	-21%	.	.	-3%
Cc1ccc(-c2ccc(/C=N\NC(=O)C3C(=O)NCC3c3ccccc3)o2)cc1Cl (stereo not drawn)	3%	-28%	0	50µM*	-11%
Cc1ccccc1NC(=O)CSc1nc(-c2ccccc2)cn1-c1ccccc1F	-11%	-24%	.	.	-12%
C=CCN1C(=O)/C(=C/c2ccc(O)cc2)S/C1=N/c1nccs1	?	3.5µM*[quencher]	8	-10%	?
NCCNc1ccc([N+](=O)[O-])c(Sc2nc3ccccc3[nH]2)c1	-5%	?	3	-2%	?
Cn1c(O)c(C2=c3ccccc3=NC2=O)[nH]c1=S	7%	-9%	1	-4%	?
CC1(c2ccccc2)CC(C)(C)N(C(=O)c2cccc(Cl)c2)c2ccccc21 (stereo not drawn)	-3%	-4%	.	.	-10%
O=C(N/N=C/C=C/c1ccc([N+](=O)[O-])cc1)C1COc2ccccc2O1 (stereo not drawn)	5%	16µM*[quencher]	1	-24%	4.5µM*
CCOc1cc(/C=N/NC(=O)Cn2nc([N+](=O)[O-])cc2C)cc(Br)c1OCc1ccccc1F	?	?	1	-15%	-19%
O=[N+]([O-])c1ccccc1-c1ccc(C(=S)N2CCCC2)o1	?	?	-43*	7.9µM*	16µM*
CCCN1C(=O)C(Cc2nc3ccccc3c(=O)n2CC)c2ccccc21 (stereo not drawn)	1%	3%	.	.	6%
COc1ccc2cc1Oc1ccc(cc1)CC1c3cc(c(OC)cc3CCN1C)Oc1c(OC)c(OC)cc3c1C(C2)N(C)CC3 (stereo not drawn)	5%	0%	-8	-22%	4%
CC(=O)Nc1ccc(C2=NN(c3ccccc3)C(c3cccs3)C2)cc1 (stereo not drawn)	?	8.9µM*[quencher]	1	2%	-11%
Cc1ccc(C(=O)N2CCN(c3ccc([N+](=O)[O-])c(NCc4cccnc4)c3)CC2)cc1	10%	-8%	4	-15%	13µM*
COc1ccccc1-n1nnnc1SCC(=O)Nc1ccc(C)c(N)c1	.	.	0	79µM*	.
Nc1nc(-c2ccc3c(c2)OCCO3)cs1	?	-26%	-1	-22%	?
SMILES	Tau FP inhib	Tau fluor counter	Coupling enz	Sfp PPTase inh	Tau ThT inhib
Cc1cc2c(NC(=O)CC(C)(C)CC(=O)O)cccc2nn1	-7%	-21%	-36*	-9%	.
O=C(O)c1cccc(NC2=C(Cl)C(=O)c3ccccc3C2=O)c1	25µM*	4µM*[quencher]	-19	25µM*	2.8µM*
Cc1ccc(NC(=S)Nc2cccc3cnccc23)cc1	?	-14%	-38*	45µM*	?
O=C(C1=C(O)/C(=C/c2ccc(O)cc2)CCC1)C(F)(F)F	?	?	9	-22%	28µM*
CC(=O)OCC1OC(C#Cc2ccc(Cl)cc2)C=CC1OC(C)=O (stereo not drawn)	0%[11.6 µM]	-15%[11.6 µM]	2	8%	-14%[11.5 µM]
O=C(Nc1nc(-c2ccccc2)cs1)c1cccs1	-9%	-17%	-5	-2%	-3%
CC(C)C(=O)Nc1nc2cc3c(cc2s1)OCCO3	-4%	?	-3	7%	.
COc1cccc(CNC(=O)c2ccc(NC(=O)N3CCCCc4ccccc43)cc2)c1OC	-8%	-4%	.	.	-9%
COc1cc(N2C(=O)C=CC2=O)c(OC)cc1Cl	-3%	0%	1	3.5µM*	?
COc1cccc(CN(C)Cc2cc(=O)oc3cc(O)c(Cl)cc23)c1	.	.	11	79µM*	.
COc1ccccc1N1CCN(S(=O)(=O)CCNC(=O)COc2ccc(C(C)C)cc2)CC1	1%	-18%	.	.	?
CCC(Oc1ccc(F)cc1)C(=O)Nc1nc(-c2ccc(F)cc2)ns1 (stereo not drawn)	?	?	.	.	6%
Nc1cc(N)cc(-c2nc3ccccc3[nH]2)c1	6%	13µM*[quencher]	-5	-19%	13µM*
CCOC(=O)c1ccc(NCc2ccc3c(c2)OCO3)cc1	9%	?	2	56µM*	?
Cc1c2cnn(CC(=O)N3CCN(c4ccccc4)CC3)c(=O)c2c(C)n1Cc1ccccc1Cl	-3%	-2%	.	.	-7%
O=C1/C(=C\c2ccc(O)c(O)c2)N=C2CCCCCN12	-5%	-24%	-4	56µM*	?
Cc1ccc(CSc2ccc(-c3ccco3)nn2)cc1	-4%	-14%	1	28µM*	?
Cc1cc(-c2n[nH]c(=S)n2Cc2ccco2)n(C)n1	9%	-9%	0	50µM*	-13%
COc1cc([C@@H]2CC(=O)c3c(O)cc(O)cc3O2)ccc1O	.	.	5	-14%	.
CC(=O)Nc1ccn(C2CC3OCC(NC(=O)C(Cc4ccccc4)NC(=O)OC(C)(C)C)C3O2)c(=O)n1 (stereo not drawn)	.	.	0	17%	.
CCCC1=C/C(=C/c2ccc(-c3ccccc3OC)o2)C(=O)O1	-12%	?	1	?	13µM*
C=C1CCC[C@]2(C)C[C@H]3OC(=O)C(CNCCN(CC)CC)[C@H]3CC12 (stereo partly drawn)	.	.	0	56µM*	.
O=S(=O)(/N=C(\Sc1ccccc1)c1ccccc1)c1ccc(Cl)cc1	?	-5%	8	35µM*	?
CCN1/C(=C/C=C/C=C/C=C/c2sc3ccccc3[n+]2CC)Sc2ccccc21	.	.	-5	50µM*	.
COc1cc2c(cc1OC)C(c1cc3cc(OC)c(OC)cc3[nH]c1=O)N(C(=O)C1CC1)CC2 (stereo not drawn)	-10%	-8%	-16	50µM*	-16%
